Measured values taken from PubChem BioAssay AID1159580 (chemical genetic matrix, 2015).
Where “and” joins values, the source holds several entries; their conditions need not be identical. Equal values may be shown once. The campaign covered roughly 5,500 compounds. About 2,000 (36%) were called active. Not shown: some 18% with an inconclusive outcome. Rule as the data show it: active = normalized growth mostly below about 0.91 (no sharp cut-off); inconclusive = no clear call, values can overlap the other calls; inactive = mostly above about 0.92. Some of the results follow.

Assay: chemical genetic growth profiling, strain panel (AID 1159580);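 also: tested at 20 µM; growth read once vehicle control cultures reached saturation at 30 °C; 1 = growth at the plate median or of vehicle wells; lower values mean less growth of the strain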
Conditions: S. cerevisiae deletion strains, growth OD

Measured: normalized growth

COc1ccc(OC)c(C(O)C(C)N)c1 (stereo not given)
inactive: locus YAL013W, strain DEP1, hits give low values 1.02 and 1.01 | locus YAL021C, strain ccr4, hits give low values 1 | locus YAL026C, strain drs2, hits give low values 0.993 | locus YAL030W, strain snc1, hits give low values 0.998 | locus YAL040C, strain CLN3, hits give low values 0.977 | locus YBL061C, strain skt5, hits give low values 0.996 | locus YBR009C, strain hhf1, hits give low values 1.01 | locus YBR021W, strain FUR4, hits give low values 1.01 | locus YBR023C, strain chs3, hits give low values 0.998 | locus YBR171W, strain sec66, hits give low values 0.991 | locus YBR229C, strain ROT2, hits give low values 1.02 | locus YBR231C, strain swc5, hits give low values 0.977 | locus YBR279W, strain paf1, hits give low values 1 | locus YCL011C, strain gbp2, hits give low values 1.01 | locus YCL016C, strain dcc1, hits give low values 1.01 | locus YCL029C, strain bik1, hits give low values 0.99 | locus YCL061C, strain MRC1 (second series), hits give low values 1.02 | locus YCL061C, strain MRC1, hits give low values 0.99 | locus YCL069W, strain vba3, hits give low values 1 | locus YCR088W, strain abp1, hits give low values 0.998 | locus YDL005C, strain med2, hits give low values 0.994 | locus YDL035C, strain GPR1, hits give low values 1.01 | locus YDL040C, strain nat1, hits give low values 0.996 | locus YDL074C, strain BRE1, hits give low values 1.05 | locus YDL101C, strain DUN1, hits give low values 1.03 | locus YDL134C, strain PPH21, hits give low values 1.03 | locus YDL185W, strain tfp1, hits give low values 0.988 | locus YDL192W, strain arf1, hits give low values 0.99 | locus YDR001C, strain nth1, hits give low values 0.99 | locus YDR069C, strain doa4, hits give low values 0.999 | locus YDR101C, strain arx1, hits give low values 0.981 | locus YDR137W, strain rgp1, hits give low values 1.03 | locus YDR150W, strain NUM1, hits give low values 1.02 | locus YDR159W, strain sac3, hits give low values 1.01 | locus YDR162C, strain NBP2, hits give low values 1.05 | locus YDR195W, strain ref2 0.948 | locus YDR297W, strain sur2, hits give low values 0.998 | locus YDR318W, strain mcm21, hits give low values 0.977 | locus YDR334W, strain swr1, hits give low values 0.993 | locus YDR335W, strain msn5, hits give low values 0.997 | locus YDR363W, strain ESC2, hits give low values 1.03 | locus YDR388W, hits give low values 0.977 | locus YDR392W, strain spt3, hits give low values 1.01 | locus YDR502C, strain sam2, hits give low values 1 | locus YEL003W, strain gim4, hits give low values 1 | locus YEL037C, strain rad23, hits give low values 0.991 | locus YEL061C, strain CIN8 (second series), hits give low values 0.983 | locus YEL061C, strain CIN8, hits give low values 1.01 | locus YER002W, strain NOP16, hits give low values 0.993 | locus YER015W, strain faa2, hits give low values 0.99 | locus YER016W, strain bim1, hits give low values 0.998 | locus YER110C, hits give low values 0.981 | locus YER111C, strain swi4, hits give low values 1 | locus YER155C, strain BEM2 (second series), hits give low values 0.988 | locus YER155C, strain BEM2, hits give low values 1.01 | locus YER167W, strain BCK2, hits give low values 1.01 | locus YFR010W, strain ubp6, hits give low values 0.99 | locus YGL078C, strain dbp3, hits give low values 0.997 | locus YGL086W, strain mad1, hits give low values 0.983 | locus YGL167C, strain pmr1, hits give low values 0.998 | locus YGL173C, strain kem1, hits give low values 0.991 | locus YGL227W, strain vid30, hits give low values 0.991 | locus YGL240W, strain doc1, hits give low values 0.981 | locus YGL248W, strain PDE1, hits give low values 1.03 | locus YGL253W, strain hxk2, hits give low values 0.998 | locus YGR078C, strain PAC10, hits give low values 1.04 | locus YGR135W, strain pre9, hits give low values 1.03 | locus YGR229C, strain SMI1, hits give low values 1.03 | locus YGR252W, strain gcn5, hits give low values 0.947 | locus YHR013C, strain ard1, hits give low values 0.99 | locus YHR027C, strain rpn1, hits give low values 1 | locus YHR030C, strain SLT2, hits give low values 1 and 1.03 | locus YHR079C, strain IRE1 (second series), hits give low values 0.988 | locus YHR079C, strain IRE1, hits give low values 1.05 | locus YHR094C, strain hxt1, hits give low values 0.99 | locus YHR129C, strain ARP1, hits give low values 1.01 | locus YHR142W, strain chs7, hits give low values 1.01 | locus YHR200W, strain rpn10, hits give low values 0.993 | locus YIL066C, strain RNR3, hits give low values 1.01 | locus YIL073C, strain SPO22, hits give low values 1 | locus YIL125W, strain kgd1, hits give low values 0.995 | locus YIR030C, strain dcg1, hits give low values 0.988 | locus YJL092W, strain hpr5, hits give low values 0.997 | locus YJL095W, strain BCK1 (second series), hits give low values 0.997 | locus YJL095W, strain BCK1, hits give low values 1.04 and 1.03 | locus YJL115W, strain asf1, hits give low values 0.99 | locus YJL129C, strain trk1, hits give low values 0.997 | locus YJL134W, strain LCB3, hits give low values 1.01 | locus YJL154C, strain vps35, hits give low values 0.998 | locus YJL164C, strain tpk1, hits give low values 1.01 | locus YJL166W, strain qcr8, hits give low values 0.974 | locus YJL168C, strain set2, hits give low values 0.989 | locus YJL187C, strain SWE1 (second series), hits give low values 1.02 | locus YJL187C, strain SWE1, hits give low values 1 | locus YJR043C, strain POL32, hits give low values 0.977
